Compound activity as filed in PubChem BioAssay.
ALOX15B inhib – inhibitors of human 15-lipoxygenase 2 (ALOX15B) | Potency, µM (highest dose often 57.1 µM), without a hit: at the top dose activity change, negative = inhibition, hits mostly inhibitors | purified 15hLO-2, xylenol orange hydroperoxide absorbance | O15296 | hit rate 0.56% among 110,000; also: % is scaled to controls: 0 for no effect and ±100 for the full control effect; nearly all actives have a fitted effect of over 60% in size
Target sequence (O15296 whole entry, looked up): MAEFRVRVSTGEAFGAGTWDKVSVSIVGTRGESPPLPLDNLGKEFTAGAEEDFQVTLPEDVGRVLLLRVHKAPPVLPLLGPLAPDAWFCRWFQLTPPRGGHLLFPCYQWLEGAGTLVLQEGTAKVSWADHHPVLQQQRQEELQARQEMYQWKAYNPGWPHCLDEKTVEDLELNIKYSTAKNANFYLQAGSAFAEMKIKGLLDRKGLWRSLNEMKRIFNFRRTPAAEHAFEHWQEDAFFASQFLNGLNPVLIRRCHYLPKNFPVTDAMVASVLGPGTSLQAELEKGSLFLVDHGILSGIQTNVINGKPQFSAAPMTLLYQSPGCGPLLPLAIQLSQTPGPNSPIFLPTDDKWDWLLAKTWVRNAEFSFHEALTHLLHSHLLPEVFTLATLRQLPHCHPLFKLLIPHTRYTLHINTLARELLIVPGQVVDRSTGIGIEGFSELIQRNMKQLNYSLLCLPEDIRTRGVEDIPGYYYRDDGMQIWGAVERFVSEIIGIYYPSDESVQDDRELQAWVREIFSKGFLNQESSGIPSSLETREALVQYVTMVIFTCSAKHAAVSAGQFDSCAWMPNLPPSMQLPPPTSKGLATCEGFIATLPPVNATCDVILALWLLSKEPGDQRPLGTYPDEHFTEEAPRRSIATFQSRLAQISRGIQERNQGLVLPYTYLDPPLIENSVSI
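Purified human 15hLO-2 (50 nM final) preincubated with compounds 15 min at room temperature in 25 mM Hepes pH 7.5, 0.01% Triton X-100, then 45 uM arachidonic acid added for 90 min; hydroperoxide detected via ferrous/xylenol orange, 573/405 nm absorbance ratio.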
ALOX15 inhib – blocks human 15-lipoxygenase activity | purified 15hLO-1, xylenol orange hydroperoxide absorbance | Potency, µM (highest dose often 57.1 µM), for inactives: at the top dose activity change, negative = inhibition, most hits filed as inhibitors | hit rate 1.4% among 74,000 | AID 887; also: % is scaled to controls: 0 for no effect and ±100 for the full control effect; nearly all actives have a fitted effect of over 55% in size
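Compounds were preincubated 15 min at room temperature with 40 nM purified human enzyme (25 mM Hepes pH 7.5, 0.01% Triton X-100); 50 uM arachidonic acid reacted 6 min. Fe-xylenol orange detection, 30 min, absorbance ratio 573/405 nm.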
USP2a inh – blocks human ubiquitin-specific protease USP2a; O75604; USP2a enzymatic assay, qHTS inhibition; Potency, µM (titrated, usually from 38.3 µM), without a hit: at the highest dose activity change, negative = inhibition, most hits filed as inhibitors; hit rate 0.1% among 60,000; AID 927; also: nearly all actives have a fitted effect of over 60% in size
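USP2 core (20nM final) preincubated 30 min RT with compound, then Ub-PLA2 20nM and NBD C6-HPC 20uM final added; buffer 20mM Tris-HCl pH 8.0, 2mM CaCl2. Fluorescence Ex 460/Em 535 read at 0 and 2.5 h; normalized to NEM.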
Caspase-1 inhib – blocks human caspase-1 allosterically or competitively; P29466; Caspase-1 enzyme, Ac-WEHD-AFC fluorogenic rate; Potency, µM (titrated, usually from 57.5 µM), without a hit: at the highest dose activity change, negative = inhibition, actives largely listed as inhibitors; hit rate 0.03% among 75,000; AID 900;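 also: plate controls were vehicle for no effect and no substrate for full effect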
Caspase-7 inhib – allosteric or competitive inhibitors of human caspase-7; P55210; recombinant caspase-7, Ac-DEVD-AFC fluorescence rate; Potency, µM (series often up to 57.5 µM), for inactives: top-dose activity change, negative = inhibition, most hits filed as inhibitors; hit rate 0.02% among 75,000; active = well fitted inhibition curve with a large enough effect in the main read-out, with a control signal flat, not every such curve was filed as active; inconclusive = small, poorly fitted or top-dose-only effect, or a change in a side signal; also: % of control where 0% means no effect
Numbers without * were called inactive; ? = inconclusive; · = no result shown; [ ] = remark or other dose. The sample as a whole holds a higher share of hits than the screen did. Unless noted, calls follow the shape of the dose curve; as a rule, active = well fitted curve in the direction sought with a large enough effect; inconclusive = small, poorly fitted or top-dose-only effect, or another doubt; inactive = no such curve, though single readings can be large; an effect the other way counts as inactive or inconclusive. Potency is read from the fitted curve at half-maximal effect.

SMILES	ALOX15B inhib	ALOX15 inhib	USP2a inh	Caspase-1 inhib	Caspase-7 inhib
O=C1Nc2ccc(I)cc2/C1=C/c1cc(Br)c(O)c(Br)c1	?	12.6µM*	-17.6%	-13.8%	-20.1%
CCOC(=O)c1cc(-c2ccccc2)sc1NC(=S)Nc1cc(C)ccn1	10µM*	·	·	·	·
CCNc1ncc2nc(C)c(=O)n(Cc3cccc(OC)c3)c2n1	-3.5%	7.7%	10.7%	-13.8%	-14.7%
Cc1ccc(/C=C/C2=Cc3c(sc(NC(=O)CSc4n[nH]c(N)n4)c3C#N)C(C)(C)C2)o1	?	12.6µM*	?	?	?
Cc1onc(-c2ccccc2Cl)c1C(=O)N1CCCc2ccccc21	-7.9%	5.4%	-5.0%	-0.2%	-7.2%
Cc1ccc(C2N(c3cccc(Cl)c3)C(=O)C3CCCN32)o1 (stereo not drawn)	3.9%	1.3%	·	-1.7%	0.2%
Cc1c(NS(=O)(=O)c2cccs2)c(=O)n(-c2ccccc2)n1C	4.5%	5.7%	-3.9%	1.4%	1.2%
Clc1ccccc1CNCC1CCC(CNCc2ccccc2Cl)CC1 (stereo not drawn)	34.6%	-16.3%[25.6 µM]	·	-2.0%	0.8%
C[C@H](NC(=O)/C(C#N)=C/c1ccc(O)c(O)c1)c1ccccc1	?	0.251µM*	-14.7%	0.5%	-2.9%
Cc1cccc(C)c1OC[C@@H](N)C(C)C	-11.0%	6.2%	1.7%	-3.3%	0.1%
COc1ccc2nc(-c3ccco3)c(-c3ccco3)nc2c1	-1.4%	·	·	·	·
O=C1CCC[C@@H](C2=CCCCC2=O)C1	·	3.8%[11.4 µM]	·	2.0%[11.5 µM]	-0.2%[11.5 µM]
Cc1noc(C)c1-c1cc(NC2CCNCC2)ncn1	-5.5%	15.8µM*	-5.0%	0.1%	-2.3%
c1ccc2c(c1)CCN(c1nc3cc4c(cc3s1)OCO4)C2	-13.3%	10µM*	19.4%	-7.3%	-25.3%
CCCCNC(=O)c1ccc2nc(-c3ccco3)c(-c3ccco3)nc2c1	·	5.01µM*	·	·	?
CC(=O)NCCNc1ncnc2ccc(-c3ccccc3C#N)cc12	8.2%	?	21.9%	-2.9%	2.6%
Cc1ccc(/C=N/c2sc3c(c2C#N)CCCCC3)o1	-29.8%	25.1µM*	14.1%	?	-9.9%
O=C(O)C1CC(=O)N(CCC23CC4CC(CC(C4)C2)C3)C(=Nc2ccccc2)S1 (stereo not drawn)	·	-27.1%	·	-14.1%	?
O=C(Sc1nnc(-c2ccccc2)o1)N1c2ccccc2Sc2ccccc21	·	2.51µM*	-7.6%[7.66 µM]	-1.8%	-1.0%
COc1cc(/C=N/NC(=O)c2cc(-c3ccccc3)n[nH]2)cc(OC)c1OC	·	-7.3%	·	-1.0%	-1.0%
O=C(COC(=O)c1cccc(S(=O)(=O)N2CCN(c3ccccc3)CC2)c1)NCc1ccco1	-0.8%	25.1µM*	23.4%	-5.1%	-14.7%
CSc1ncnc2nc[nH]c12	·	-19.1%	·	?	-16.5%
CCCNC(=O)c1ccc2nc(-c3ccccc3)c(-c3ccccc3)nc2c1	-10.8%[11.4 µM]	·	·	·	·
c1ccc(CNc2ncncc2-c2ccoc2)cc1	-4.0%	-11.2%	81.5%	-7.6%	-8.5%
CN(C)CCOc1ccccc1-c1ccccc1	1.5%	·	·	·	·
SMILES	ALOX15B inhib	ALOX15 inhib	USP2a inh	Caspase-1 inhib	Caspase-7 inhib
COc1ccc(OC)c(C2CC(=O)N3CN(c4ccccc4)CSC3=C2C#N)c1 (stereo not drawn)	10µM*	?	·	-2.4%	-3.5%
Nc1ccc(CCNc2ncnc3c2ncn3[C@@H]2O[C@@H](CO)[C@H](O)[C@@H]2O)cc1	-1.3%	3.6%	-0.2%	4.1%	0.7%
Nc1cc(S(=O)(=O)O)ccc1O	-0.4%	-3.2%	·	-1.8%	-1.2%
O=C(Nc1cccc2ccccc12)N1CCN(Cc2ccccc2)CC1	-11.5%	0.631µM*	36.7%	-0.5%	-0.5%
CCOc1ccc2c(c1)C(C)=CC(C)(C)N2	12.6µM*	25.1µM*	-10.4%	-7.7%	-11.9%
O=c1c(O)cccc2cc(O)c(O)c(O)c12	-9.6%	3.98µM*	22.5%	0.8%	-10.1%
CN(C)Cc1ccccc1-c1nc(NC2CCNCC2)c2ccccc2n1	30.8%	24.0%	-4.1%	-3.1%	-2.7%
CCc1c2c(nc3c(C(C)C)cccc13)-c1cccc(=O)n1C2	-9.3%	·	·	-14.1%	-22.5%
Cc1ccc(-c2[nH]nc3c2C(c2ccoc2)C(C#N)=C(N)O3)cc1C (stereo not drawn)	0.3%	25.1µM*	24.1%	-0.2%	-0.8%
COc1cc([C@@H]2Oc3cc([C@H]4Oc5cc(O)cc(O)c5C(=O)[C@H]4O)ccc3O[C@H]2CO)ccc1O	-28.8%	2µM*	·	-1.2%	-5.8%
Cc1noc(C)c1C(=O)N1CCC2(CC1)CCN(c1ccccn1)CC2	14.8%	-2.4%	-13.2%	1.0%	0.1%
CO[C@@H]1/C=C\O[C@]2(C)Oc3c(C)c(O)c4c(O)c(c(CN5CCN(C)CC5)c(O)c4c3C2=O)NC(=O)/C(C)=C\C=C[C@@H](C)[C@@H](O)[C@H](C)[C@@H](O)[C@H](C)[C@H](OC(C)=O)[C@@H]1C	-6.9%[11.4 µM]	?	·	-4.7%[11.5 µM]	-3.0%[11.5 µM]
O=C1NCCCC2c3c(cc(Br)c(O)c3Br)OC12N1CCOCC1 (stereo not drawn)	-10.8%	-12.9%	-2.6%	-1.7%	-0.4%
CC1CCN(C(=O)N2c3ccccc3Sc3ccccc32)CC1	5.8%	·	·	·	·
Cc1cccc(N2CSC3=C(C#N)C(c4ccc(C)o4)CC(=O)N3C2)c1 (stereo not drawn)	?	1.58µM*	?	?	?
CO[C@@H]1COC(=O)[C@H](C)NC(=O)C/C=C\[C@@H](C)[C@@H](NS(=O)(=O)c2ccc(C)cc2)COC(=O)C/C=C\[C@@H]1C	·	4.7%[11.4 µM]	·	-0.8%[11.5 µM]	0.6%[11.5 µM]
COc1cccc(C2=NC(C)(C)NC(c3ccccc3O)C2)c1 (stereo not drawn)	-0.6%	31.6µM*	46.5%	?	-20.6%
Oc1ccc(-c2nc(-c3ccc(O)c(O)c3)cs2)cc1	3.98µM*	1.58µM*	35.1%	-2.6%	-13.7%
COc1ccc(N2CCN(C(=O)c3ccc(NS(=O)(=O)c4ccccc4)cc3)CC2)cc1	·	5.01µM*	34.2%	0.1%	-2.9%
C=CC1=C(C)C2=NC1=CC1=NC(=CC3=NC(=CC4=NC(=C2)C(C)=C4CCC(=O)O)C(CCC(=O)O)=C3C)C(C=C)=C1C.[Zn]	12.6µM*	10µM*	·	-11.0%	-11.3%
N#CC1=C2SCN(Cc3ccccc3)CN2C(=O)CC1c1ccc2c(c1)OCO2 (stereo not drawn)	?	12.6µM*	40.3%	?	-16.4%
N#CC1=C(N)OC(c2ccccc2)=C(C#N)C1c1ccc2c(c1)OCO2 (stereo not drawn)	-15.1%	31.6µM*	42.7%	-7.4%	-6.1%
Cc1[nH]c2ccccc2c1SCCNC(=O)c1ccc(Br)o1	·	-16.9%	5.2%	-0.6%	-2.0%
O=C(CCCc1ccccc1)Nc1cccnc1	2.2%	·	·	·	·
NC(=S)NCCC[C@@H](N)C(=O)O	-8.5%	-27.8%	-5.8%	3.4%	-2.6%
Cc1ccc2c(c1)c1c(n2C)C(C(N)=O)CCC1 (stereo not drawn)	0.0%	-1.4%	6.31µM*	1.4%	-2.0%
O=C(O)C1Cc2c([nH]c3ccccc23)C(c2ccc3c(c2)OCO3)N1 (stereo not drawn)	-5.9%	12.6µM*	21.7%	-15.7%	0.5%[0.00368 µM]
CC1=CC(C)(C)Nc2ccc(OC(=O)CN3C(=O)c4cccc5cccc(c45)C3=O)cc21	12.6µM*	·	·	·	·
CCCc1cc(C(N)=O)c(NC(=O)C2CCCO2)s1 (stereo not drawn)	-21.4%	25.1µM*	32.0%	-6.4%	-7.9%
